# Assay results as given in the supplement of paper PMC4466140.
# Tests used:
# Experiment in all cases: SPOT peptide array binding signal intensity (averaged, normalized) (arbitrary units (background-subtracted, floor 0; scale differs between SH3 domains)); higher = stronger binding of the SH3 domain to the peptide
# AgAbp1 = molecular target: AgAbp1
# Outline: (§1)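 Spot intensities were captured after detection with anti-GST antibody, an HRP-linked anti-mouse secondary and luminol, and quantified with Genespotter. The probes were GST-fused SH3 domains from four yeast species, produced in E. coli BL21(DE3), purified on glutathione Sepharose and incubated at 10 μg/ml overnight at 4°C on cellulose-bound synthetic 15-mer peptides with cysteines replaced by serines. Binding signal is the normalized, background-subtracted spot intensity averaged over replicates, and its arbitrary units differ between domains.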
# AgBbc1 = molecular target: AgBbc1
# Outline: as §1
# AgBem1-D1 = molecular target: AgBem1-D1
# Outline: as §1
# AgBzz1-D1 = molecular target: AgBzz1-D1
# Outline: as §1
# AgBzz1-D2 = molecular target: AgBzz1-D2
# Outline: as §1
# AgCyk3 = molecular target: AgCyk3
# Outline: as §1
# AgFus1 = molecular target: AgFus1
# Outline: as §1
# AgHof1 = molecular target: AgHof1
# Outline: as §1
# AgHse1 = molecular target: AgHse1
# Outline: as §1
# AgLsb1 = molecular target: AgLsb1
# Outline: as §1
# AgLsb4 = molecular target: AgLsb4
# Outline: as §1
# AgMyo5 = molecular target: AgMyo5
# Outline: as §1
# AgNbp2 = molecular target: AgNbp2
# Outline: as §1
# AgRvs167 = molecular target: AgRvs167
# Outline: as §1
# AgSho1 = molecular target: AgSho1
# Outline: as §1
# AgSla1-D1-D2 = molecular target: AgSla1-D1-D2
# Outline: as §1
# AgSla1-D3 = molecular target: AgSla1-D3
# Outline: as §1
# CaAbp1-D1 = molecular target: CaAbp1-D1
# Outline: as §1
# CaAbp1-D2 = molecular target: CaAbp1-D2
# Outline: as §1
# CaBbc1 = molecular target: CaBbc1
# Outline: as §1
# CaBem1-D1 = molecular target: CaBem1-D1
# Outline: as §1
# CaBzz1-D1 = molecular target: CaBzz1-D1
# Outline: as §1
# CaBzz1-D2 = molecular target: CaBzz1-D2
# Outline: as §1
# CaCyk3 = molecular target: CaCyk3
# Outline: as §1
# CaFus1 = molecular target: CaFus1
# Outline: as §1
# CaHof1 = molecular target: CaHof1
# Outline: as §1
# CaHse1 = molecular target: CaHse1
# Outline: as §1
# CaLsb1 = molecular target: CaLsb1
# Outline: as §1
# CaLsb4 = molecular target: CaLsb4
# Outline: as §1
# CaMyo5 = molecular target: CaMyo5
# Outline: as §1
# CaNbp2 = molecular target: CaNbp2
# Outline: as §1
# CaRvs167 = molecular target: CaRvs167
# Outline: as §1
# CaRvs167-3 = molecular target: CaRvs167-3
# Outline: as §1
# CaSho1 = molecular target: CaSho1
# Outline: as §1
# CaSla1-D1-D2 = molecular target: CaSla1-D1-D2
# Outline: as §1
# CaSla1-D3 = molecular target: CaSla1-D3
# Outline: as §1
# ScAbp1 = molecular target: ScAbp1
# Outline: as §1
# ScBbc1 = molecular target: ScBbc1
# Outline: as §1
# ScBem1-D1 = molecular target: ScBem1-D1
# Outline: as §1
# ScBzz1-D1 = molecular target: ScBzz1-D1
# Outline: as §1
# ScBzz1-D2 = molecular target: ScBzz1-D2
# Outline: as §1
# ScCyk3 = molecular target: ScCyk3
# Outline: as §1
# ScFus1 = molecular target: ScFus1
# Outline: as §1
# ScHof1 = molecular target: ScHof1
# Outline: as §1
# ScHse1 = molecular target: ScHse1
# Outline: as §1
# ScLsb1 = molecular target: ScLsb1
# Outline: as §1
# ScLsb2 = molecular target: ScLsb2
# Outline: as §1
# ScLsb3 = molecular target: ScLsb3
# Outline: as §1
# ScLsb4 = molecular target: ScLsb4
# Outline: as §1
# ScMyo3 = molecular target: ScMyo3
# Outline: as §1
# ScMyo5 = molecular target: ScMyo5
# Outline: as §1
# ScNbp2 = molecular target: ScNbp2
# Outline: as §1
# ScPex13 = molecular target: ScPex13
# Outline: as §1
# ScRvs167 = molecular target: ScRvs167
# Outline: as §1
# ScSho1 = molecular target: ScSho1
# Outline: as §1
# ScSla1-D1-D2 = molecular target: ScSla1-D1-D2
# Outline: as §1
# ScSla1-D3 = molecular target: ScSla1-D3
# Outline: as §1
# SpAbp1-D1 = molecular target: SpAbp1-D1
# Outline: as §1
# SpBbc1 = molecular target: SpBbc1
# Outline: as §1
# SpBzz1-D1 = molecular target: SpBzz1-D1
# Outline: as §1
# SpBzz1-D2 = molecular target: SpBzz1-D2
# Outline: as §1
# SpCyk3 = molecular target: SpCyk3
# Outline: as §1
# SpHof1 = molecular target: SpHof1
# Outline: as §1
# SpHof1-2 = molecular target: SpHof1-2
# Outline: as §1
# SpHof1-3 = molecular target: SpHof1-3
# Outline: as §1
# SpHse1 = molecular target: SpHse1
# Outline: as §1
# SpLsb1 = molecular target: SpLsb1
# Outline: as §1
# SpLsb4 = molecular target: SpLsb4
# Outline: as §1
# SpMyo1 = molecular target: SpMyo1
# Outline: as §1
# SpNbp2 = molecular target: SpNbp2
# Outline: as §1
# SpPex13 = molecular target: SpPex13
# Outline: as §1
# SpRvs167 = molecular target: SpRvs167
# Outline: as §1
# SpSla1-D1-D2 = molecular target: SpSla1-D1-D2
# Outline: as §1
# SpSla1-D3 = molecular target: SpSla1-D3
# Outline: as §1
binder,measurement,setting,value
WTQRRGPLVVYAEDN,SPOT peptide array binding signal intensity,AgAbp1,≤ 0
same,SPOT peptide array binding signal intensity,AgBbc1,7
same,SPOT peptide array binding signal intensity,AgBem1-D1,102
same,SPOT peptide array binding signal intensity,AgBzz1-D1,11
same,SPOT peptide array binding signal intensity,AgBzz1-D2,22.5
same,SPOT peptide array binding signal intensity,AgCyk3,0.5
same,SPOT peptide array binding signal intensity,AgFus1,35.5
same,SPOT peptide array binding signal intensity,AgHof1,15.5
same,SPOT peptide array binding signal intensity,AgHse1,20.5
same,SPOT peptide array binding signal intensity,AgLsb1,4
same,SPOT peptide array binding signal intensity,AgLsb4,17.5
same,SPOT peptide array binding signal intensity,AgMyo5,3
same,SPOT peptide array binding signal intensity,AgNbp2,≤ 0
same,SPOT peptide array binding signal intensity,AgRvs167,1.17
same,SPOT peptide array binding signal intensity,AgSho1,4
same,SPOT peptide array binding signal intensity,AgSla1-D1-D2,20
same,SPOT peptide array binding signal intensity,AgSla1-D3,2
same,SPOT peptide array binding signal intensity,CaAbp1-D1,≤ 0
same,SPOT peptide array binding signal intensity,CaAbp1-D2,≤ 0
same,SPOT peptide array binding signal intensity,CaBbc1,27.2
same,SPOT peptide array binding signal intensity,CaBem1-D1,3
same,SPOT peptide array binding signal intensity,CaBzz1-D1,286
same,SPOT peptide array binding signal intensity,CaBzz1-D2,142
same,SPOT peptide array binding signal intensity,CaCyk3,18
same,SPOT peptide array binding signal intensity,CaFus1,190
same,SPOT peptide array binding signal intensity,CaHof1,1.5
same,SPOT peptide array binding signal intensity,CaHse1,6.25
same,SPOT peptide array binding signal intensity,CaLsb1,6.5
same,SPOT peptide array binding signal intensity,CaLsb4,29.5
same,SPOT peptide array binding signal intensity,CaMyo5,26
same,SPOT peptide array binding signal intensity,CaNbp2,44.5
same,SPOT peptide array binding signal intensity,CaRvs167,12.2
same,SPOT peptide array binding signal intensity,CaRvs167-3,3.5
same,SPOT peptide array binding signal intensity,CaSho1,32
same,SPOT peptide array binding signal intensity,CaSla1-D1-D2,≤ 0
same,SPOT peptide array binding signal intensity,CaSla1-D3,0.25
same,SPOT peptide array binding signal intensity,ScAbp1,1
same,SPOT peptide array binding signal intensity,ScBbc1,≤ 0
same,SPOT peptide array binding signal intensity,ScBem1-D1,11.5
same,SPOT peptide array binding signal intensity,ScBzz1-D1,28
same,SPOT peptide array binding signal intensity,ScBzz1-D2,58
same,SPOT peptide array binding signal intensity,ScCyk3,10
same,SPOT peptide array binding signal intensity,ScFus1,28.5
same,SPOT peptide array binding signal intensity,ScHof1,0.5
same,SPOT peptide array binding signal intensity,ScHse1,140
same,SPOT peptide array binding signal intensity,ScLsb1,3.5
same,SPOT peptide array binding signal intensity,ScLsb2,≤ 0
same,SPOT peptide array binding signal intensity,ScLsb3,5
same,SPOT peptide array binding signal intensity,ScLsb4,≤ 0
same,SPOT peptide array binding signal intensity,ScMyo3,16
same,SPOT peptide array binding signal intensity,ScMyo5,9
same,SPOT peptide array binding signal intensity,ScNbp2,1.5
same,SPOT peptide array binding signal intensity,ScPex13,1
same,SPOT peptide array binding signal intensity,ScRvs167,20.8
same,SPOT peptide array binding signal intensity,ScSho1,≤ 0
same,SPOT peptide array binding signal intensity,ScSla1-D1-D2,≤ 0
same,SPOT peptide array binding signal intensity,ScSla1-D3,9
same,SPOT peptide array binding signal intensity,SpAbp1-D1,6
same,SPOT peptide array binding signal intensity,SpBbc1,2.75
same,SPOT peptide array binding signal intensity,SpBzz1-D1,458
same,SPOT peptide array binding signal intensity,SpBzz1-D2,≤ 0
same,SPOT peptide array binding signal intensity,SpCyk3,7
same,SPOT peptide array binding signal intensity,SpHof1,29.5
same,SPOT peptide array binding signal intensity,SpHof1-2,22.5
same,SPOT peptide array binding signal intensity,SpHof1-3,23
same,SPOT peptide array binding signal intensity,SpHse1,66.2
same,SPOT peptide array binding signal intensity,SpLsb1,≤ 0
same,SPOT peptide array binding signal intensity,SpLsb4,31
same,SPOT peptide array binding signal intensity,SpMyo1,16
same,SPOT peptide array binding signal intensity,SpNbp2,2
same,SPOT peptide array binding signal intensity,SpPex13,19
same,SPOT peptide array binding signal intensity,SpRvs167,16
same,SPOT peptide array binding signal intensity,SpSla1-D1-D2,3
same,SPOT peptide array binding signal intensity,SpSla1-D3,6
